Screening results: PubChem, National Center for Advancing Translational Sciences (NCATS)
In the library only some 4.2% were active in any assay of this set; here they are far more common.
MCF10A rereplic: A quantitative high throughput screen for small molecules that induce DNA re-replication in MCF 10a normal breast cells; MCF 10A DNA re-replication, Hoechst nuclear intensity, 48 h; Potency, µM (doses to about 46.1 µM), inactives show top-dose activity, positive = re-replication, actives largely listed as activators; 2.9% of 350,000 active; also: % of control where 0% means no effect; nearly all actives have a fitted effect of over 50% in size
AT treatment: qHTS Assay for Identifying a Potential Treatment of Ataxia-Telangiectasia. 0.19% of 320,000 active. F2112 A-T fibroblasts, KAP-1 phosphorylation AlphaLISA; neocarzinostatin DNA damage 30 min before lysis. AID 485349, 2010. Potency, µM (highest dose often 57.5 µM), inactives show at the top dose activation, hits mostly activators; also: % of control where 0% means no effect; nearly all actives have a fitted effect of over 45% in size
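hTERT-immortalized A-T patient fibroblasts (F2112), 500 cells/well in OPTI-MEM, 1% FBS, got compounds for 60 min, then NCS for 30 min at 37C. Lysates were then assayed for phospho-KAP-1 by AlphaLISA (anti-pKAP1 donor, anti-KAP1 acceptor beads), 6 hr at 25C.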
SW480 rereplic: A quantitative high throughput screen for small molecules that induce DNA re-replication in SW480 colon adenocarcinoma cells. SW480 DNA re-replication, Hoechst DNA content imaging, 48 h. Potency, µM (doses to about 46.1 µM), inactives show at the highest dose re-replication activation, most hits filed as activators. 1.8% of 340,000 active. AID 624297, 2012; also: % of control where 0% means no effect; nearly all actives have a fitted effect of over 55% in size
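Treated cells incubate 48 hr (37 C, 5% CO2), are stained 40 min with Hoechst, and nuclear fluorescence is enumerated; a rise in nuclei with high DNA signal marks re-replication.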
Mito fusion yeast: qHTS Assay for Small Molecule Inhibitors of Mitochondrial Division or Activators of Mitochondrial Fusion; S. cerevisiae fusion-defective mutant growth rescue, CellTiterGlo 48 h; Potency, µM (titrated, usually from 46.1 µM), without a hit: top-dose growth rescue (activation), actives largely listed as activators; 0.23% of 320,000 active; also: % of control where 0% means no effect; nearly all actives have a fitted effect of over 45% in size
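Compounds are tested for their ability to restore growth of mitochondrial fusion-defective yeast strains at non-permissive 37C in YPEG medium over 48 hours. Viability is quantified by luciferase luminescence.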
Integrin act MD: qHTS for Activators of Integrin-Mediated Alleviation for Muscular Dystrophy; alpha7betagal myoblasts, beta-gal FDG fluorescence, 48 h; Potency, µM (series often up to 38.3 µM), for inactives: at the top dose activation, actives largely listed as activators; 0.064% of 350,000 active; AID 624291, 2012;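 also: 100% = response of the positive control SU9516; nearly all actives have a fitted effect of over 60% in size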
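alpha7betagal+/- myoblasts (passage 13, 250/well) treated 48 h at 37C with compounds at 1:260 dilution of DMSO stock. Lysed, then beta-galactosidase activity read as FDG fluorescence (ex 480/em 540) after 30 min, with pre-read for autofluorescence.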
* marks the source's active call; other numbers are inactive results; ? = inconclusive; / = no result shown; [ ] = remark or other dose. Calls follow the shape of the dose curve; as a rule, active = well fitted activation curve with a large enough effect; inconclusive = small, poorly fitted or top-dose-only effect; inactive = no such curve, though single readings can be large or run the other way. Potency is read from the fitted curve at half-maximal effect.

SMILES	MCF10A rereplic	AT treatment	SW480 rereplic	Mito fusion yeast	Integrin act MD
O=C(/C=C/c1ccccc1[N+](=O)[O-])OCC(=O)N1CCN(c2ccccc2)CC1	/	/	/	/	-16.2%
CC(C(=O)NCCCc1ccccc1)n1cccc1C(=O)c1ccccc1 (stereo not drawn)	13.5%	2.3%	-5.7%	22.4µM*	-1.8%
COc1cccc(OC)c1OCc1cc(C2C3CCCC=C3C(C#N)=C(N)C2(C#N)C#N)c(C)cc1C (stereo not drawn)	12.6µM*	1.0%	17.8µM*	0.1%	22.7%
O=C(c1ccc(Cn2cc(Cl)cn2)cc1)N1CCN(c2ccccc2)CC1	-181.1%[0.0737 µM]	/	2.0%	-13.3%	22.2%
O=C(/C=C/c1ccc2c(c1)OCO2)NCCSCc1c(Cl)cccc1Cl	9.2µM*	7.9%	-6.9%	?	-17.5%
Cc1cc(C)n(-c2ccc(C(=O)Nc3cccnc3)cc2)n1	-6.4%	-7.6%	-2.3%	5.6%	-0.8%
COc1ccc2cc(C(N)=O)c(=Nc3ccccc3)oc2c1	-7.5%	-5.2%	-8.1%	1.2%	11.5%
CCCN(CCC)S(=O)(=O)c1ccc(C(=O)NNc2nc(-c3ccccc3)c3cc(Br)ccc3n2)cc1	1.2%	-8.2%	17.9%	-7.6%	-9.4%
O=C(/C=C/Nc1ccccc1O)c1ccco1	-7.7%	-9.5%	-2.6%	-5.3%	-0.1%
CCOc1ccc2nc(N/C(N)=N/C(=S)Nc3ccc(OC)cc3)nc(C)c2c1	?	2.6%	9.7%	-5.8%	-4.5%
O=C(/C=C/c1ccccc1[N+](=O)[O-])Oc1ccccc1	/	1.2%	/	-4.5%	/
Cc1ccc(C=Nc2ccccc2C(N)=O)s1	3.66µM*	-3.2%	4.61µM*	0.2%	-4.2%
Cc1cc(/C=C(\C#N)C(=O)Nc2ccccc2)c(C)n1-c1ccc2c(c1)OCO2	?	1.2%	3.66µM*	4.2%	18.5%
O=C(CS(=O)(=O)c1ccc(Cl)cc1)Nc1nccs1	/	/	/	/	17.8%
CCOC(=O)c1c(NC(=O)COC(=O)CCCOc2ccc(OC)cc2)sc(C(=O)N(C)C)c1C	2.2%	/	-2.7%	/	14.5%
O=C(Nc1nc2cc3c(cc2s1)OCCO3)c1ccc([N+](=O)[O-])o1	5.17µM*	12.9%	1.46µM*	-6.6%	-46.6%
COc1ccc(NC(=O)CCSc2ccc3ccccc3n2)cc1	10.3µM*	5.4%	-2.7%	-13.7%	3.0%
CCC(=NCCc1c(C)[nH]c2ccc(C)cc12)C1=C(O)CC(c2ccccc2)CC1=O (stereo not drawn)	?	-8.6%	2.59µM*	29.2%	?
COc1ccc(/C=C/c2nc(-c3ccccc3)cc(=O)[nH]2)cc1	?	-9.5%	?	0.7%	-9.1%
O=C(O)c1ccc(-c2ccc(/C=C3\NC(=O)N(Cc4ccc(Cl)cc4)C3=O)o2)cc1Cl	11.2µM*	-1.0%	7.31µM*	7.0%	-22.0%
CC(Oc1ccc2oc3ccccc3c2c1)C(=O)NC12CC3CC(CC(C3)C1)C2 (stereo not drawn)	16.4µM*	8.3%	?	19.9%	-39.2%
CC1CC(C)CN(S(=O)(=O)CC23CCC(CC2=O)C3(C)C)C1 (stereo not drawn)	5.2%	14.7%	-5.5%	?	-10.1%
Cc1ccc2c(c1)CCO[C@@]21O[C@H](CCO)C[C@H](O)[C@H]1O	/	/	/	/	6.0%
COc1ccc(C(=O)O/N=C(\N)c2ccccc2)cc1OC	10.7%	1.1%	4.1%	?	?
CCc1ccccc1NC(=O)CN1CCN(C(=O)CNC(=O)c2ccc(-c3ccccc3)cc2)CC1	5.8µM*	1.0%	61.5%	20.9%	-37.6%
SMILES	MCF10A rereplic	AT treatment	SW480 rereplic	Mito fusion yeast	Integrin act MD
COc1ccc(C(=O)Nc2nccs2)cc1	5.4%	11.3%	-1.3%	-5.7%	-6.0%
O=C(c1cccc(S(=O)(=O)NCc2ccccc2)c1)N1CCN(c2ccccc2Cl)CC1	?	/	16.4µM*	/	-18.7%
CN1C2CCC1/C(=C\c1ccc(F)cc1)C(=O)/C2=C/c1ccc(F)cc1	1.9%	-0.4%	?	12.9%	-10.5%
CCOC(=O)C1CCN(Cc2ccc(OC)c(C)c2OC)CC1	2.8%	1.0%	-1.9%	1.6%	-8.1%
CC(C)C[C@H](NC(=O)c1[nH]cnc1C(=O)Nc1ccc(CNC(=O)OC(C)(C)C)cc1)C(=O)OCc1ccccc1	18.4µM*	-40.9%	9.5%	5.8%	-37.7%
CC(=O)Nc1ccc2c(c1)C(N1CC3CCC(CC3)C1)c1ccccc1-2 (stereo not drawn)	?	/	11.0%	/	-11.8%
O=C(c1ccc([N+](=O)[O-])o1)N1CCc2ccccc2C1	2.1%	2.2%	?	-10.5%	?
O=C(NCCOc1ccccc1Cl)C(=O)c1c[nH]c2ccccc12	?	6.0%	-4.6%	7.2%	4.8%
CN(C(=O)COc1ccccc1C(=O)NCCOc1ccccc1)c1ccccc1	18.4µM*	-0.2%	0.7%	15.8%	-61.2%
COc1ccccc1CCNS(=O)(=O)c1cc2c3c(c1)CCN3C(=O)CC2	-2.0%	5.4%	1.46µM*	6.4%	9.9%
O=C(NCc1ccc(F)cc1)C(=O)Nc1nc(C23CC4CC(CC(C4)C2)C3)cs1	18.4µM*	1.6%	?	-1.7%	-36.3%
Clc1ccc(-n2nnnc2-c2cnc(-c3ccncc3)nc2-c2cccs2)cc1	?	6.2%	?	14.1µM*	-23.0%
CCNC(=O)c1c(NC(=O)c2cc(-c3cc(C)cc(C)c3O)n[nH]2)sc2c1CCCC2	6.51µM*	/	-4.2%	/	3.0%
Cc1noc(C)c1C(=O)N1CCCC(C(=O)c2cccc(C(F)(F)F)c2)C1 (stereo not drawn)	-1.7%	-2.9%	5.8µM*	0.5%	2.0%
COc1ccc(C(=O)NC23CC4CC(CC(C4)C2)C3)cc1	8.9%	-17.1%	37.6%	14.0%	6.9%
COc1ccc(NC(=O)CCNC(=O)c2ccco2)cc1Cl	-16.4%	7.8%	-17.8%	-3.9%	-6.0%
O=C1CCCCC1Nc1ccc(Br)cc1 (stereo not drawn)	-1.4%	/	0.5%	/	6.0%
COc1cc2c(cc1OC)C(c1ccc(SC)cc1)CC(=O)N2 (stereo not drawn)	4.61µM*	-7.1%	-35.5%	-3.3%	1.9%
CCc1nccn1C(=O)c1cnn2c(C(F)F)cc(-c3ccc(C)cc3)nc12	18.4µM*	-3.7%	?	1.9%	-55.7%
Cc1ccc(C(=O)NC2c3ccccc3-c3ccccc32)cc1	-0.5%	1.4%	13µM*	1.0%	-11.3%
CCCc1cc(=O)oc2c3c(cc(OCC(=O)N[C@@H](C)C(=O)O)c12)OC(C)(C)CC3	0.2%	-8.6%	-1.0%	1.6%	-12.1%
COc1cc2ncnc(Nc3ccc(F)c(Cl)c3)c2cc1OCCCN1CCOCC1	29.9µM*	/	14.7%	/	/
